Source: PubChem BioAssay
Tau fluor cs: Counterscreen qHTS for Inhibitors of Tau Fibril Formation, Fluorescence Polarization | tau K18 P301L Alexa594 fluorescence, heparin fibrillization | Potency, µM (doses to about 57.7 µM), inactives show at the highest dose activity change, negative = decrease | 0.93% of 280,000 active; further: potency means the concentration at half of the fitted maximal effect; nearly all actives have a fitted effect of over 55% in size
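Human K18 P301L tau (15 uM unlabeled plus 0.24 uM Alexa 594-labeled, final) in 100 mM sodium acetate pH 7 was mixed with compound and 20 uM heparin and incubated 6 hr at 37 C.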
PNC inhibitor: High Content Assay for Compounds that inhibit the Assembly of the Perinucleolar Compartment; AID 2417, 2010; 3.1% of 140,000 active; activity change (PNC), negative = inhibition, % at 10 µM; PC3M PTB-GFP, PNC prevalence imaging, 16 h; active compounds read low;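 active means readout at or below -70, meaning at least 70% loss of cells showing the perinucleolar compartment, a nuclear body marking cancer cells; inconclusive means readout between -30 and a set limit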;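 further: plate controls were DMSO wells for no effect and camptothecin positive control wells for full effect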
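PC3M cells stably expressing PTB-GFP, 750–1000 cells/well, treated 16 h at 37 °C with compound (23 nl of library stock), in duplicate. After paraformaldehyde fixation and Hoechst stain, imaged at 20x; PNC prevalence scored by image analysis.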
TexasRed fluor: Total Fluorescence Counterscreen for Inhibitors of the Interaction of Thyroid Hormone Receptor and Steroid Receptor Coregulator 2 | 0.29% of 280,000 active | Potency, µM (highest dose often 106 µM), inactives show at the highest dose fluorescence change, negative = quenching | TRb/SRC2 Texas Red total fluorescence interference; active means well fitted curve in either direction with a large enough effect; inconclusive means small, poorly fitted or top-dose-only effect; further: potency means the concentration at half of the fitted maximal effect
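Flags fluorescent or light-absorbing compounds by total fluorescence, S + 2P, at 555 nm excitation and 632 nm emission. Mixture: 20 nM Texas Red SRC2 peptide, 0.6 uM human TRb LBD, 1 uM T3, 5% DMSO; compound exposure 5 h at ambient temperature.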
Tau fibril ThT: qHTS for Inhibitors of Tau Fibril Formation, Thioflavin T Binding | recombinant tau K18 P301L (four-repeat tau fragment), heparin-induced fibrillization, ThT fluorescence | Microtubule-associated protein tau (Homo sapiens), P10636 | AID 1460, 2008 | Potency, µM (top dose mostly 57.4 µM), inactives show top-dose activity, negative = inhibition, hits mostly inhibitors | 2.1% of 270,000 active; further: potency means the concentration at half of the fitted maximal effect; nearly all actives have a fitted effect of over 55% in size
Target sequence (P10636 561-689 P618L limits assumed): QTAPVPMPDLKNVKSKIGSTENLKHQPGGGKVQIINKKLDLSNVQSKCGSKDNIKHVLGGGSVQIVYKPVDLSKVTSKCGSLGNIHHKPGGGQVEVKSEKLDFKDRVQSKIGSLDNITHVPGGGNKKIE
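Heparin-induced (20 uM) aggregation of recombinant human K18 P301L tau, 15 uM unlabeled with 0.24 uM labeled, pH 7 acetate buffer, 6 hr at 37 C with compound. Fibrils quantified by 30 uM ThT fluorescence after 1 hr ambient incubation.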
Tau fibril FP: qHTS for Inhibitors of Tau Fibril Formation, Fluorescence Polarization; Microtubule-associated protein tau (Homo sapiens), P10636; K18 P301L tau heparin fibrillization, Alexa594 FP, 6 h; Potency, µM (titrated, usually from 57.7 µM), without a hit: at the highest dose activity, negative = inhibition, actives largely listed as inhibitors; 0.39% of 280,000 active; further: potency means the concentration at half of the fitted maximal effect; nearly all actives have a fitted effect of over 55% in size
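Human tau K18 […] P301L fragment, 15 uM unlabeled plus 0.24 uM Alexa 594-labeled tau (final), with compound and 20 uM heparin in 100 mM sodium acetate pH 7; 6 hr at 37 C, then Alexa 594 FP read.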
TRb-SRC2 inh: qHTS for Inhibitors of the Interaction of Thyroid Hormone Receptor and Steroid Receptor Coregulator 2; AID 1469, 2008; TRbeta-SRC2 peptide binding, fluorescence polarization; receptor liganded with 1 µM T3; Potency, µM (doses to about 106 µM), inactives show at the highest dose activity change, negative = inhibition, hits mostly inhibitors; 0.065% of 280,000 active;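 further: potency means the concentration at half of the fitted maximal effect; plate controls were bound peptide for no effect and peptide without receptor for full effect; nearly all actives have a fitted effect of over 50% in size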
Target sequence (P10828 whole entry, looked up): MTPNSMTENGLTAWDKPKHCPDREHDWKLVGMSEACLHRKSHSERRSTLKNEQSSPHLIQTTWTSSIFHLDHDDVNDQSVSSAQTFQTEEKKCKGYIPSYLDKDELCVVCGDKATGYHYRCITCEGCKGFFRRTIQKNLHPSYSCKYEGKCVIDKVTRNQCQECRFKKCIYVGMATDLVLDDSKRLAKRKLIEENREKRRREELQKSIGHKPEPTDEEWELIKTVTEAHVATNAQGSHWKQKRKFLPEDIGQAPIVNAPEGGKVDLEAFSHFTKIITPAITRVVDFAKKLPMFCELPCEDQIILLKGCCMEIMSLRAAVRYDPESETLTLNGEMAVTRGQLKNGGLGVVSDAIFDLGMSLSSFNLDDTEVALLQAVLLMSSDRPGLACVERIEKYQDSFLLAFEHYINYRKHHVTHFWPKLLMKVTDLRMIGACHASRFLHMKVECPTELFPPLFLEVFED
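Compounds were added to 0.6 uM TRb ligand-binding domain and 20 nM Texas Red-labeled SRC2 peptide in Tris buffer containing 1 uM T3, incubated 5 hr at ambient temperature, then read by fluorescence polarization.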
* marks the source's active call; other numbers are inactive results; u = inconclusive; x = no result given; [ ] = dose if it differs, or a comment. This is a sample that favours compounds with a hit; in the whole collection about 4.6% have one here. Unless noted, the call rests on the fitted dose curve; in most records, active means well fitted curve in the direction sought with a large enough effect; inconclusive means small, poorly fitted or top-dose-only effect, or another doubt; inactive means no such curve, though single readings can be large; an effect the other way counts as inactive or inconclusive. Unless noted, on the % scale 0 is the no-effect control and ±100 the full control effect.

SMILES	Tau fluor cs	PNC inhibitor	TexasRed fluor	Tau fibril ThT	Tau fibril FP	TRb-SRC2 inh
Cc1cc(/C=N/NC(=O)CC#N)c(C)n1-c1ccc([N+](=O)[O-])cc1	-24%	x	1%	u	u	2%
COc1ccc(-c2cnnc(N/N=C/c3ccc(C)o3)n2)cc1	-30%	x	-3%	2.8µM*	9%	0%
CC(=O)Nc1ccc(N=Cc2c(O)c(C(=O)Nc3ccccc3)cc3ccccc23)cc1	-26%	x	0%	13µM*	u	-5%
Cc1[nH]c2ccccc2c1/C=N/NC(=O)c1cc(-c2ccccc2)n[nH]1	16µM*[quencher]	x	-18%	x	u	19%
Cc1ccc(CNC(=O)CSc2nc3ccsc3c(=O)n2Cc2ccc(C(=O)O)cc2)cc1	-4%	x	0%	0%	-7%	10%
O=C(c1cccs1)N(Cc1nc2sc3c(c2c(=O)[nH]1)CCCC3)C1CCCC1	-3%	-92*	1%	-5%	9%	6%
N#Cc1ccc(NC(=O)COC(=O)C2Cc3ccccc3CN2C(=O)c2ccccc2)cc1 (stereo not drawn)	-19%	-98*	-2%	7%	u	-10%
COCCCn1c(SCc2cccc(C(F)(F)F)c2)nc2cc(OC)c(OC)cc2c1=N	4%	-106*	2%	12%	5%	10%
COc1ccc(N=c2scc(-c3ccc(S(=O)(=O)N4CCOCC4)cc3)n2CCCO)cc1	u	-100*	-6%	u	6%	-9%
Cn1c(SCc2ccc(Cl)cc2)nnc1C1CC1	-9%	x	-1%	u	-14%	-6%
Cc1ccc(Cl)cc1N1CCN(C(=O)c2cnc(N3CCOCC3)c3ccccc23)CC1	-8%	x	71µM*[quencher]	-15%	4%	-15%
Cc1[nH]n(C(N)=S)c(=O)c1N=Nc1ccc(S(=O)(=O)N2CCCCCC2)cc1	-26%	15	-11%	25µM*	7%	-8%
CC(C)N1C(=O)S/C(=C/c2ccc3c(c2)n(C)c(=O)n3C)C1=O	-5%	85	-3%	-10%	0%	1%
O=C1C(Cl)=C(N2CCCCC2)C(=O)N1c1ccccc1Cl	u	20	-2%	14µM*	20µM*	-7%
CC(=O)C1=C(Nc2ccccc2)CC(C)(O)C(C(C)=O)C1c1ccccc1 (stereo not drawn)	-7%	x	1%	-8%	-1%	-1%
O=C(c1ccco1)[C@@H]1[C@@H]2C(=O)N(c3ccc(F)cc3)C(=O)[C@@H]2[C@H]2C=Cc3ccccc3N21	-25%	-3	2%	14µM*	u	13%
CCc1nnc(NC(=O)c2sc3nc4cc(C)ccc4cc3c2N)s1	u	13	-7%	2µM*	-5%	8%
CSCCOC(=O)COc1ccc(/C=N/NC(=O)c2nn(C)cc2Cl)cc1	-19%	-21	-2%	u	u	2%
COc1ccc(Cl)cc1N=Nc1ncc[nH]1	-19%	x	-3%	13µM*	-13%	9%
O=C(NCc1cccnc1)c1cccc(C(F)(F)F)c1	-8%	-94*	-4%	-10%	2%	-6%
COc1cc(/C=N/NC(=O)C(Cc2c[nH]c3ccccc23)NC(=O)OCc2ccccc2)cc([N+](=O)[O-])c1O (stereo not drawn)	u	2	0%	13µM*	u	9%
CC(=O)Nc1ccc(NC(=O)/C=C/c2cccc(C(F)(F)F)c2)cc1	2%	7	3.2µM*[quencher]	6%	5%	u
COc1ccc(/C=C/C(=O)CC(O)(c2ccccc2)C(F)(F)F)cc1 (stereo not drawn)	-5%	-100*	5%	u	9%	-4%
CN1CCc2c(sc3c2C(=O)NC(c2ccc(OC(=O)c4ccc(Cl)cc4)cc2)N3)C1 (stereo not drawn)	-12%	x	-3%	6.3µM*	-4%	-4%
CCOc1ccc(/C=C2\SC(=S)NC2=O)cc1OC	-18%	x	-7%	u	-4%	3%
SMILES	Tau fluor cs	PNC inhibitor	TexasRed fluor	Tau fibril ThT	Tau fibril FP	TRb-SRC2 inh
CCN(CC)c1ccc(N=Cc2ccc(N(CC)CC)cc2O)cc1	u	u	23%	u	u	-26%
Cc1ccc(CNC(=O)CCCN2C(=O)c3cccnc3Oc3ccc(Cl)cc32)cc1	-2%	x	18µM*[quencher]	2%	3%	-9%
Cc1ccc(C(=O)O/N=C/c2c(C(F)(F)F)nn(C)c2Sc2ccc(Cl)cc2)cc1	-21%	41	0%	-11%	-5%	3%
COc1ccc(NC(=O)CSc2cc(-c3ccccc3)nc(C)n2)cc1	-25%	x	8.9µM*[quencher]	-9%	-3%	-26%
O=C(NCC(=O)N(Cc1ccco1)C(C(=O)NC1CCCCC1)c1cccnc1)c1ccco1 (stereo not drawn)	-4%	24	0%	-10%	-6%	-1%
COc1cc(SC#N)ccc1N=Cc1c(C)[nH]n(-c2ccc(C)c(C)c2)c1=O	-19%	-3	-6%	18µM*	u	1%
Cc1ccc(-c2[nH]c3ccccc3c2SCCNC(=O)c2cc3ccccc3oc2=O)cc1	8.9µM*[quencher]	67	0%	u	-9%	3%
O=C(CSc1ccc(F)cc1)N1CCC(c2nc3ccccc3s2)CC1	3%	-17	-4%	12%	0%	3%
O=c1c2cnn(-c3ccccc3)c2ncn1Cc1ccccn1	-14%	u	1%	-10%	-18%	-10%
CC(=O)c1ccc(NS(=O)(=O)c2ccc3[nH]c4c(c3c2)CCCCCC4)cc1	10µM*[quencher]	x	1%	6%	u	1%
Clc1ccccc1Cn1nnc2c(Nc3ccccc3)ncnc21	-30%	-13	-1%	-6%	-3%	-8%
COc1ccc([C@@H]2[C@H]3CN(C(C)=O)CC=C3C(C#N)=C(N)C2(C#N)C#N)c2ccccc12	-12%	11	0%	u	u	-3%
Cc1cccc(N2CCN(C(=O)Cn3nc(C)n4cccc4c3=O)CC2C)c1 (stereo not drawn)	-24%	x	-1%	u	u	-9%
CCOC(=O)/C=C/C(=O)Nc1ccccc1-c1ccccc1NC(=O)/C=C/C(=O)OCC	-11%	38	0%	20µM*	u	-3%
COc1ccc(CN2C3CCCC2CC(NC(=O)Nc2ccccc2C)C3)cc1 (stereo not drawn)	2%	-100*	-5%	3%	3%	-7%
CCN1CCN(C2=NC(=O)/C(=C/c3ccc(C)o3)S2)CC1	-21%	22	2%	u	-16%	-3%
Cc1cc2c(cc1C)NC(CC(=O)Nc1cccc(Cl)c1)C(=O)N2 (stereo not drawn)	25µM*[quencher]	x	u	u	10%	-1%
